In PubChem BioAssay:
Active and inactive are the calls of the source.

Tests used:
[1] = binders of probe aFSTL3 on microarray, primary screen, stem cell growth factor project, biochemical, small-molecule microarray, fluorescence 635/667 (AID 1064); details: higher = more signal;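 also: measures binding of the biotinylated anti-FSTL3 antibody to printed compounds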
[2] = binders from COS7 lysate, DM2A8 probe, primary screen, torsin A project, cell lysate, small-molecule microarray, fluorescence 635/667 (AID 1065); details: higher = more signal, COS7 lysate expressing mutant human TOR1A
[3] = binders of probe aFGF2 on microarray, primary screen, stem cell growth factor project, biochemical, small-molecule microarray, fluorescence 635/667 (AID 1067); details: higher = more signal;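 also: measures binding of biotinylated aFGF2 protein to printed compounds on slides; z-score merges feature fluorescence and signal-to-noise across triplicate slides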
[4] = binders of probe aFGF10 on microarray, primary screen, stem cell growth factor project, biochemical, small-molecule microarray, fluorescence 635/667 (AID 1071); details: higher = more signal;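 also: score merges 667 nm spot intensity and signal to noise from triplicate slides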
[5] = target: Neurogenic locus notch homolog protein 2 (Homo sapiens) (UniProt Q04721); test: Notch2 binders on small-molecule microarrays, primary screen, biochemical, small-molecule microarray, 635 nm fluorescence, stem cell growth factors (AID 1073); details: Notch2 binding, higher = more signal
Neurogenic locus notch homolog protein 2 (Homo sapiens), sequence (Q04721 whole entry, looked up, canonical isoform): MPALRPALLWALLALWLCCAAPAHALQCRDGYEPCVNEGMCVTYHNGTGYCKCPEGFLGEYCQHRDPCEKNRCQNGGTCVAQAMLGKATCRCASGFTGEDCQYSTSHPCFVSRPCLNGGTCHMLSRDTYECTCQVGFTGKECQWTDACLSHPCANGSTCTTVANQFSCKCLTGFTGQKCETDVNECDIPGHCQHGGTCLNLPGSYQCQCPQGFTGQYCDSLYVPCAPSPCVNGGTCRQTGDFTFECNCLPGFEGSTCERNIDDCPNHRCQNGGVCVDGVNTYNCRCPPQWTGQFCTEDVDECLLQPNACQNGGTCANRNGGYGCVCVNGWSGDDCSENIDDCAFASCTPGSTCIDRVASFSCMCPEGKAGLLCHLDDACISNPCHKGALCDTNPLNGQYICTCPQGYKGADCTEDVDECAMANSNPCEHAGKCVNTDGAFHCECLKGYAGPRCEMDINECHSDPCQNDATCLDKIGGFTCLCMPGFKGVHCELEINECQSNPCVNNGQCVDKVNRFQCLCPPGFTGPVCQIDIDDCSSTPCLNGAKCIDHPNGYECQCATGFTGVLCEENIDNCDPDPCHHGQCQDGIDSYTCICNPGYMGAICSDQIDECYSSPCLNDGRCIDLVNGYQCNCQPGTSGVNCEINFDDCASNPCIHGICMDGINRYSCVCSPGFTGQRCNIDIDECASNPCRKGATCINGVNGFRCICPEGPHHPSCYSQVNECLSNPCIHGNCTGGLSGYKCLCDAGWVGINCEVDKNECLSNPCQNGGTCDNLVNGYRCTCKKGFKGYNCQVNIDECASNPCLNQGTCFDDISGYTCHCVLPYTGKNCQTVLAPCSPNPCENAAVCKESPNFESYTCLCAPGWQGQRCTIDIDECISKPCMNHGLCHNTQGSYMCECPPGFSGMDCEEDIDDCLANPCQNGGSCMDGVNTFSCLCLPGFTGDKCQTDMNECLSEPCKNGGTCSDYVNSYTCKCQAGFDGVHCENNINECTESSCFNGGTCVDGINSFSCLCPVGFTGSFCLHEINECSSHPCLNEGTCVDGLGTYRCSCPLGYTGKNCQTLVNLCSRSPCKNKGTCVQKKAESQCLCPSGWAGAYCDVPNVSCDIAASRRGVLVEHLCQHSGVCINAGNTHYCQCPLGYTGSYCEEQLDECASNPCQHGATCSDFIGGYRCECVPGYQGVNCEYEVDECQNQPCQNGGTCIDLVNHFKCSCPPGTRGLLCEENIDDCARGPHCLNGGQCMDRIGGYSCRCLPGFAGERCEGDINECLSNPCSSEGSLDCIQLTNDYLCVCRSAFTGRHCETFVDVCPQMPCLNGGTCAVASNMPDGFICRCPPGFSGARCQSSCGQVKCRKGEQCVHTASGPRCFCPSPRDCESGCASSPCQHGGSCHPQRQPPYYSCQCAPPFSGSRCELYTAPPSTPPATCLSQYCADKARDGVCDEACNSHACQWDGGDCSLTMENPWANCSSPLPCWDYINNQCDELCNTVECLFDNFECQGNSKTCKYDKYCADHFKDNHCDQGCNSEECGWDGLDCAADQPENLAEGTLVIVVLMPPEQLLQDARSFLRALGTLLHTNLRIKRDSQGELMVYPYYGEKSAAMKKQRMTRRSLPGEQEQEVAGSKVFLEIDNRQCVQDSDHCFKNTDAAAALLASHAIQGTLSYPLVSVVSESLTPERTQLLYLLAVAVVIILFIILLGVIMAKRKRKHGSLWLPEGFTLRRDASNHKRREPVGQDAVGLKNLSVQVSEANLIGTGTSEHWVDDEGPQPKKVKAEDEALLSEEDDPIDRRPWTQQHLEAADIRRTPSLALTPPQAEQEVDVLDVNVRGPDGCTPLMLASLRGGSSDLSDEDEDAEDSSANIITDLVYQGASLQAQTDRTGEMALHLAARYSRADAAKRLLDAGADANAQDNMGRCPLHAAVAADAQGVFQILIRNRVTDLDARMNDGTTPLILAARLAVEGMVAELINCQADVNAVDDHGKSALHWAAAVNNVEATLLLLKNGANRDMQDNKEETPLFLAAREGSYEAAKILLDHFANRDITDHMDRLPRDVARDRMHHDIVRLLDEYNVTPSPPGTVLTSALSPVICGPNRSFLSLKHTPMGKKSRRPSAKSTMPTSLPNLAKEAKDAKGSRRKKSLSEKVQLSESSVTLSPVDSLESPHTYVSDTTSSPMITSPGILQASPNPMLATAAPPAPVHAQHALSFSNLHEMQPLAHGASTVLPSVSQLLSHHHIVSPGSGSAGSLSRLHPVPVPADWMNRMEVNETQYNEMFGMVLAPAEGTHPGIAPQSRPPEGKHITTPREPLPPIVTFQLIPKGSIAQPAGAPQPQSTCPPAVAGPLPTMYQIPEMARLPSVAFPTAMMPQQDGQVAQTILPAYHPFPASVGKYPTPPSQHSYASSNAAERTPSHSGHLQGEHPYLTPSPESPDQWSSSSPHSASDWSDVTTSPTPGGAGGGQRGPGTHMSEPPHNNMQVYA

[6] = target: Pro-neuregulin-1, membrane-bound isoform (Homo sapiens) (UniProt Q02297); test: NRG1 binders on small-molecule microarrays, primary screen, psychiatric disease protein project, biochemical, small-molecule microarray, fluorescence 635/667 (AID 1075); details: NRG1 binding, 635 nm fluorescence, higher = more signal;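 also: score combines 667 nm spot fluorescence with signal to noise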
Pro-neuregulin-1, membrane-bound isoform (Homo sapiens), sequence (Q02297 whole entry, looked up, the tested form may be a part, canonical isoform): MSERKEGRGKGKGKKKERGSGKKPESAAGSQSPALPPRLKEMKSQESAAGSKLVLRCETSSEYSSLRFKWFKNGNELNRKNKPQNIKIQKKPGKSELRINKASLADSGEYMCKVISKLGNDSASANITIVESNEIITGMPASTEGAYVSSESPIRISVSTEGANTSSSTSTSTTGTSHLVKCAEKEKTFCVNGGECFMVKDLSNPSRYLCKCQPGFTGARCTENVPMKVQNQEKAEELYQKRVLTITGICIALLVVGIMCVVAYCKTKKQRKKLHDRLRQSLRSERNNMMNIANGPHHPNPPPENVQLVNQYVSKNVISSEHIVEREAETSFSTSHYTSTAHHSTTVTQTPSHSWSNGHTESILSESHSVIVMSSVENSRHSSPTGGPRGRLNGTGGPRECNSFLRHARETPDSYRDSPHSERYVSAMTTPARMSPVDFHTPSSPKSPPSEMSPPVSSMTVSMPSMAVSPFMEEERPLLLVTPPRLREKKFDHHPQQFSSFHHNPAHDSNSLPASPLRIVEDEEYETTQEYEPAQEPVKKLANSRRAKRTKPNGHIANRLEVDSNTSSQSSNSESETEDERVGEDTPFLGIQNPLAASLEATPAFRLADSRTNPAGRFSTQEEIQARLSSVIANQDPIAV

[7] = tested on: Neuregulin-1 EGF-like domain; test: binders of neuregulin-1 EGF-like domain, primary screen, biochemical, small-molecule microarray, 635 nm fluorescence (AID 1081); details: small-molecule microarray binding, higher = more signal;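 also: binding of the protein to compounds printed on small-molecule microarray slides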
[8] = FRG1 promoter luciferase signal modulators, primary screen, FRG1 inhibition for FSHD, cell-based, C2C12 myotubes, firefly/Renilla luciferase, luminescence (AID 1084); details: higher = more signal, called active from +8 up or from −8 down
[9] = binders of probe aFST on microarray, primary screen, stem cell growth factor project, biochemical, small-molecule microarray, fluorescence 635/667 (AID 1086); details: higher = more signal;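 also: score merges 667 nm fluorescence with signal-to-noise of each printed compound spot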
[10] = binders of probe aHhip on microarray, primary screen, stem cell growth factor project, biochemical, small-molecule microarray, fluorescence 635/667 (AID 1087); details: higher = more signal;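 also: score merges spot fluorescence at 667nm with spot signal to noise ratio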
[11] = tested on: PRMT1 (protein arginine N-methyltransferase 1); test: PRMT1 binders on small-molecule microarrays, primary screen, biochemical, small-molecule microarray, 635 nm fluorescence (AID 1088); details: small-molecule microarray binding, higher = more signal;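 also: binding of Prmt1 protein to compounds spotted on small-molecule microarray slides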
[12] = yeast growth modulation, basal conditions, primary screen, YJM789 clinical isolate, OD600, 24 h (AID 1089);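 also: growth of clinical yeast isolate S. cerevisiae YJM 789 seeded 1000 cells per well; test concentration not given here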; details: S. cerevisiae YJM789 growth, higher = more signal, called active from +8 up or from −8 down
[13] = fission yeast growth modulation, primary screen, strain 972, OD600, 24 h, no modulator (AID 1090);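 also: basal condition with compound alone and no growth modifier present; test concentration not given here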; details: S. pombe 972 growth, higher = more signal, called active from +8 up or from −8 down
[14] = S. cerevisiae growth modulation with rapamycin, primary screen, strain BY4716, OD600, 96 h (AID 1091); details: higher = more signal, called active from +8 up or from −8 down; also: test concentration not given here
[15] = target: Torsin-1A-interacting protein 2 (Homo sapiens) (UniProt Q8NFQ8); test: LULL1 binders on small-molecule microarray, primary screen, cell lysate, human LULL1 lysate, 635/667 nm fluorescence (AID 1092); details: hLULL1 lysate binding, 635 nm fluorescence, higher = more signal;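 also: probe is lysate of COS7 cells overexpressing human LULL1; score merges per-feature 667 nm fluorescence with signal-to-noise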
Torsin-1A-interacting protein 2 (Homo sapiens), sequence (Q8NFQ8 whole entry, looked up): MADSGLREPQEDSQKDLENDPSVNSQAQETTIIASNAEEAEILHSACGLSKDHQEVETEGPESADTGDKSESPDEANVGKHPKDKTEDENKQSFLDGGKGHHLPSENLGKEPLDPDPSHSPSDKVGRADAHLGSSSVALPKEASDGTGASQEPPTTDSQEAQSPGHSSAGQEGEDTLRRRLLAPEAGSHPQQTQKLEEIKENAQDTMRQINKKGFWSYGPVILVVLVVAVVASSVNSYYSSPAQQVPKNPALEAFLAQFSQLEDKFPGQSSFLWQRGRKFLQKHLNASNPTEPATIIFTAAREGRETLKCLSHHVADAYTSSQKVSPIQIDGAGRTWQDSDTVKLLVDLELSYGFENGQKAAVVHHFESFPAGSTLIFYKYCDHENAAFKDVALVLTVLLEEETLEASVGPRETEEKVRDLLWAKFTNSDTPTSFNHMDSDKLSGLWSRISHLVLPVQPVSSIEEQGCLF

[16] = E. coli growth modulation, two-sided OD650, primary screen, E. coli filamentation project, strain DRC41, 24 h (AID 1093); details: OD650, 24 h, higher = more signal, called active from +8 up or from −8 down;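 also: MC1000 strain lacking acrAB efflux and sulA so SOS filamentation is blocked; test concentration not given here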
[17] = small-molecule microarray binders of probe aLefty2, primary screen, biochemical, biotinylated probe, 635/667 nm fluorescence (AID 1094); details: higher = more signal;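 also: score merges spot fluorescence near 667 nm with spot signal-to-noise ratio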
[18] = tested on: Noggin (protein binding on small-molecule microarray); test: Noggin binders on small-molecule microarray, primary screen, biochemical, 635/667 nm fluorescence (AID 1095); details: 635 nm fluorescence, higher = more signal;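 also: score merges 667 nm feature fluorescence with signal to noise over triplicate slides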
[19] = target: Neurogenic locus notch homolog protein 3 (Homo sapiens) (UniProt Q9UM47); test: NOTCH3 binders on small-molecule microarray, primary screen, biochemical, 635/667 nm fluorescence (AID 1096); details: NOTCH3 binding, 635 nm fluorescence, higher = more signal
[20] = small-molecule microarray binders of probe aEGFR, primary screen, biochemical, biotinylated probe, 635/667 nm fluorescence (AID 1097); details: higher = more signal;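 also: probe is a biotinylated anti-EGFR antibody binding compounds printed on slides; score combines fluorescence near 667 nm and signal to noise of each spot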

SMILES	composite z-score [1]	composite z-score [2]	composite z-score [3]	composite z-score [4]	composite z-score [5]	composite z-score [6]	composite z-score [7]	z-score [8]	composite z-score [9]	composite z-score [10]	composite z-score [11]	z-score [12]	z-score [13]	z-score [14]	composite z-score [15]	z-score [16]	composite z-score [17]	composite z-score [18]	composite z-score [19]	composite z-score [20]
COC(=O)CC=C[C@@H](C)[C@@H](C=NOC[C@@H](C)[C@H](OCc1ccccc1)C(C)C)OC	-0.598	-0.163	-0.0985	0.229	0.0445	-0.296	0.413	0.947 (inactive)	-0.0348	-0.395	0.823	0.0783 (inactive)	-0.466 (inactive)	1.13 (inactive)	0.227	-0.0725 (inactive)	-0.215	0.293	0.232	-0.126
COC(=O)[C@H](C)NC(=O)CCC1CC(OC(=O)NCc2cccc3ccccc23)CC2(CCCC(COC(=O)NCc3cccc(C(F)(F)F)c3)O2)O1 (stereo not given in full)	-0.428	0.182	-0.0316	0.762	1.17	1.09	1.01	-0.374 (inactive)	0.657	-0.271	1.41	-2.05 (inactive)	-0.645 (inactive)	0.523 (inactive)	1.78	-1.21 (inactive)	-0.139	0.6	1.09	0.151
COC(=O)CC=C[C@@H](C)[C@@H](C=NOC[C@@H](O)COCc1ccco1)OC	-0.663	2.07	-0.225	-0.813	-1.05	-0.209	0.532	0.103 (inactive)	-0.466	-0.164	0.302	-0.0605 (inactive)	-0.543 (inactive)	0.225 (inactive)	0.378	-0.255 (inactive)	-0.336	1.49	-0.456	-0.132
CC(C)CON=C1C[C@@H](O)[C@@H](O)[C@@H]2[C@@H]3C(=O)N(Cc4ccccc4)C(=O)[C@@H]3CC[C@H]12	-0.467	0.0791	-0.143	-0.0185	0.587	0.349	0.0796	0.602 (inactive)	-0.153	-0.204	-0.238	-0.549 (inactive)	-0.449 (inactive)	-1.17 (inactive)	0.12	0.843 (inactive)	-0.117	0.454	0.824	0.088
CO[C@H]1COC(=O)CCC[C@H](C)[C@H](OC)COC(=O)CC=C[C@@H]1C	-0.535	1.95	-0.142	-0.692	-0.497	-0.441	-0.291	-0.948 (inactive)	-0.168	0.0922	1.12	-1.3 (inactive)	-0.654 (inactive)	-1.59 (inactive)	-1.88	-0.0243 (inactive)	-0.0113	1.13	-0.398	0.0278
O=C1C[C@H](c2ccccc2)[C@H](c2ccc(Br)cc2)O1	-0.295	0.246	-0.0761	0.289	0.0429	-0.482	-0.293	-0.78 (inactive)	0.133	-0.0994	-0.146	-3.83 (inactive)	-11.8 (active)	-1.84 (inactive)	-0.247	0.421 (inactive)	-0.224	0.401	-0.489	-0.17
COC(=O)[C@@H]1CC[C@H](C)[C@@H](c2ccc(C)cc2)N1C(=O)c1ccc(C=NOC[C@H]2O[C@H](c3ccccc3)C=C[C@@H]2Oc2ccc(OC)cc2)cc1	-0.462	-0.24	-0.154	0.217	-0.0637	0.0379	-0.631	0.434 (inactive)	0.044	-0.191	0.391	0.456 (inactive)	0.267 (inactive)	0.0902 (inactive)	-0.703	-0.234 (inactive)	-0.0977	-0.0296	0.107	-0.0682
C=CC[C@@H]1C=C[C@H](ON=CC[C@@H]2C=C[C@H](OC(C)=O)[C@@H](COC(C)=O)O2)[C@@H](CO)O1	-0.256	0.52	-0.0864	0.75	1.12	1.06	1.11	0.411 (inactive)	1.06	-0.314	1.26	0.953 (inactive)	0.489 (inactive)	0.476 (inactive)	1.3	0.558 (inactive)	0.235	0.984	1.05	0.169
C#CCCCON=C1[C@H]2CCn3c(=O)n(Cc4cc5c(cc4Cl)OCO5)c(=O)n3[C@H]2[C@H](O)[C@@H]2O[C@H]12	-0.652	0.203	-0.108	0.365	0.63	0.113	0.107	-0.12 (inactive)	0.241	-0.0645	0.0698	0.842 (inactive)	1.28 (inactive)	1.63 (inactive)	0.0322	0.314 (inactive)	0.147	0.508	0.836	-0.191
C=CC[C@@H]1C=C[C@H](Oc2ccc(C)cc2)[C@@H](COC(=O)NCc2cccc3ccccc23)O1	-0.406	0.012	-0.144	0.655	-0.141	0.528	0.724	-0.446 (inactive)	-0.174	-0.251	0.261	0.697 (inactive)	-0.341 (inactive)	0.774 (inactive)	0.557	-0.61 (inactive)	-0.116	0.725	-0.0971	-0.136
